# Results from PubChem BioAssay (EPA / NIEHS).
# Calls of active or inactive are those of the source. Rule for the calls: active = hit-call score of the fitted dose curve at least 0.9, where 1 is the maximum; inactive = score below 0.9.
# Experiment: APR_HepG2_MitoMembPot_24hr: Apredica 24-hour HepG2 Assay for Mitochondrial Membrane Potential (AID 2282911)
# Details: imaging, actives raise or lower the signal
# Outline: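 Human hepatoma HepG2 cultures received ten compound concentrations up to 200 uM for 24 hr. Membrane-potential dye signal, captured by automated fluorescence microscopy, was scored for gain or loss against DMSO controls.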
SMILES,outcome,AC50
OCCO,inactive,–
Cc1cc(F)ccc1-c1cc(N2CC[C@@H](O)[C@H]2CO)ncc1N(C)C(=O)C(C)(C)c1cc(C(F)(F)F)cc(C(F)(F)F)c1,inactive,–
CC(O)CC(C)(C)O (stereo unspecified),inactive,–
CC1(C)NC(=O)N(c2ccc([N+](=O)[O-])c(C(F)(F)F)c2)C1=O,inactive,–
CCCCOC(=O)c1ccc(O)cc1,inactive,–
Oc1ccccc1,inactive,–
CC(C)(C)c1cc(/C=C2\SC(N)=NC2=O)cc(C(C)(C)C)c1O,inactive,–
O=C=NCCCCCCN=C=O,inactive,–
NCc1cccc(C2CCN(C(=O)c3ccc(C#Cc4ccccc4F)o3)CC2)c1,–,18.4 µM (active)
CN(C)C(=O)C1(N2CCCCC2)CCN(CC[C@@]2(c3ccc(Cl)c(Cl)c3)CN(C(=O)c3ccccc3)CCO2)CC1,inactive,–
Cc1occc1C(=O)Nc1ccc(C(=O)N2CCC(F)(F)/C(=C\C(=O)N3CCC(N4CCCCC4)CC3)c3ccccc32)cc1,inactive,–
C[C@]12CC[C@@H]3c4ccc(O)cc4CC[C@H]3[C@@H]1CCC2=O,inactive,–
COc1cc(C(=O)NC2CCN(C)CC2)ccc1Nc1ncc2c(n1)N(C1CCCC1)CC(F)(F)C(=O)N2C,inactive,–
O=C(O)Cc1cc(I)c(Oc2ccc(O)c(I)c2)c(I)c1,inactive,–
Cc1oc2c(NC(=O)c3c(Cl)cccc3Cl)cccc2c1C(C)(C)O,inactive,–
O=CCCCC=O,inactive,–
CC[C@H](NC(=O)c1cc(F)ccc1NS(=O)(=O)c1cccc2cccnc12)c1ccccc1,–,105 µM (active)
O=c1ccc2ccccc2o1,inactive,–
c1ccc(C[n+]2cccc3ccccc32)cc1,–,32.8 µM (active)

SMILES,outcome,AC50
O=C(OCCCCCCOC(=O)c1ccccc1)c1ccccc1,inactive,–
CCCCCCCCN(C)CCCCCCCC,inactive,–
Cc1ncc(CO)c(CO)c1O,inactive,–
Oc1ccc2ccccc2c1,inactive,–
CCCCCCCCCCCC[N+](C)(C)C,inactive,–
c1ccc2ccccc2c1,inactive,–
CCCCCCCC[Si](OCC)(OCC)OCC,–,29.8 µM (active)
OC12N=C(c3ccccc3)SC1Cc1cc(Cl)ccc12 (stereo unspecified),inactive,–
CN1C(=O)N(c2ccccc2Br)Cc2cnc(Nc3ccc4c(c3)OCC(CO)O4)nc21 (stereo unspecified),–,105 µM (active)
CC(C)(C)c1csc(-c2cc3cc(OCc4ccccc4CC(=O)O)ccc3o2)n1,inactive,–
CN(C[C@@H](CC[N+]12CCC(C3CCCCC3)(CC1)CC2)c1ccc(Cl)c(Cl)c1)C(=O)c1cc(C(F)(F)F)cc(C(F)(F)F)c1,–,1.27 µM (active)
CCCCCCCCCCCO,–,110 µM (active)
Clc1cc(Cl)c2c(c1)N=C1CCCCCN1C2,–,0.0248 µM (active)
O=C(O)Cn1c(=O)n(Cc2ccc(Br)cc2F)c(=O)c2ccc(Cl)cc21,inactive,–
CC[C@@H]1C[C@H](N(Cc2cc(C(F)(F)F)cc(C(F)(F)F)c2)C(C)=O)c2cc(C(F)(F)F)ccc2N1C(=O)OC(C)C,–,0.0358 µM (active)
CCCCCCCCOC(=O)c1cc(O)c(O)c(O)c1,–,13.5 µM (active)
CC/C(=C(/CC)c1ccc(O)cc1)c1ccc(O)cc1,inactive,–
c1ccc2n[nH]nc2c1,inactive,–
Cc1cn([C@H]2C[C@H](N=[N+]=[N-])[C@@H](CO)O2)c(=O)[nH]c1=O,inactive,–

# Experiment: APR_HepG2_MitoMass_24hr: Apredica 24-hour HepG2 Assay for Mitochondrial Mass (AID 2282912)
# Details: high-content imaging, actives raise or lower the signal
# Outline: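 Endpoint is MitoTracker Red CMXRos (250 nM, 30 min, pre-fixation) intensity from 20x high-content imaging, nuclei located by Hoechst. Human HepG2 cells received ten concentrations from 0.39 to 200 uM in 0.5% DMSO for 24 hr, duplicate wells. Bidirectional fit relative to DMSO.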
SMILES,outcome,AC50
OCCO,inactive,–
Cc1cc(F)ccc1-c1cc(N2CC[C@@H](O)[C@H]2CO)ncc1N(C)C(=O)C(C)(C)c1cc(C(F)(F)F)cc(C(F)(F)F)c1,inactive,–
CC(O)CC(C)(C)O (stereo unspecified),inactive,–
CC1(C)NC(=O)N(c2ccc([N+](=O)[O-])c(C(F)(F)F)c2)C1=O,inactive,–
CCCCOC(=O)c1ccc(O)cc1,inactive,–
Oc1ccccc1,inactive,–
CC(C)(C)c1cc(/C=C2\SC(N)=NC2=O)cc(C(C)(C)C)c1O,–,32.7 µM (active)
O=C=NCCCCCCN=C=O,inactive,–
NCc1cccc(C2CCN(C(=O)c3ccc(C#Cc4ccccc4F)o3)CC2)c1,inactive,–
CN(C)C(=O)C1(N2CCCCC2)CCN(CC[C@@]2(c3ccc(Cl)c(Cl)c3)CN(C(=O)c3ccccc3)CCO2)CC1,–,7.74 µM (active)
Cc1occc1C(=O)Nc1ccc(C(=O)N2CCC(F)(F)/C(=C\C(=O)N3CCC(N4CCCCC4)CC3)c3ccccc32)cc1,inactive,–
C[C@]12CC[C@@H]3c4ccc(O)cc4CC[C@H]3[C@@H]1CCC2=O,inactive,–
COc1cc(C(=O)NC2CCN(C)CC2)ccc1Nc1ncc2c(n1)N(C1CCCC1)CC(F)(F)C(=O)N2C,inactive,–
O=C(O)Cc1cc(I)c(Oc2ccc(O)c(I)c2)c(I)c1,inactive,–
Cc1oc2c(NC(=O)c3c(Cl)cccc3Cl)cccc2c1C(C)(C)O,inactive,–
O=CCCCC=O,inactive,–
CC[C@H](NC(=O)c1cc(F)ccc1NS(=O)(=O)c1cccc2cccnc12)c1ccccc1,inactive,–
O=c1ccc2ccccc2o1,inactive,–
c1ccc(C[n+]2cccc3ccccc32)cc1,–,167 µM (active)

SMILES,outcome,AC50
O=C(OCCCCCCOC(=O)c1ccccc1)c1ccccc1,inactive,–
CCCCCCCCN(C)CCCCCCCC,inactive,–
Cc1ncc(CO)c(CO)c1O,inactive,–
Oc1ccc2ccccc2c1,inactive,–
CCCCCCCCCCCC[N+](C)(C)C,–,180 µM (active)
c1ccc2ccccc2c1,inactive,–
CCCCCCCC[Si](OCC)(OCC)OCC,inactive,–
OC12N=C(c3ccccc3)SC1Cc1cc(Cl)ccc12 (stereo unspecified),inactive,–
CN1C(=O)N(c2ccccc2Br)Cc2cnc(Nc3ccc4c(c3)OCC(CO)O4)nc21 (stereo unspecified),inactive,–
CC(C)(C)c1csc(-c2cc3cc(OCc4ccccc4CC(=O)O)ccc3o2)n1,inactive,–
CN(C[C@@H](CC[N+]12CCC(C3CCCCC3)(CC1)CC2)c1ccc(Cl)c(Cl)c1)C(=O)c1cc(C(F)(F)F)cc(C(F)(F)F)c1,–,100 µM (active)
CCCCCCCCCCCO,inactive,–
Clc1cc(Cl)c2c(c1)N=C1CCCCCN1C2,inactive,–
O=C(O)Cn1c(=O)n(Cc2ccc(Br)cc2F)c(=O)c2ccc(Cl)cc21,inactive,–
CC[C@@H]1C[C@H](N(Cc2cc(C(F)(F)F)cc(C(F)(F)F)c2)C(C)=O)c2cc(C(F)(F)F)ccc2N1C(=O)OC(C)C,inactive,–
CCCCCCCCOC(=O)c1cc(O)c(O)c(O)c1,inactive,–
CC/C(=C(/CC)c1ccc(O)cc1)c1ccc(O)cc1,–,46 µM (active)
c1ccc2n[nH]nc2c1,inactive,–
Cc1cn([C@H]2C[C@H](N=[N+]=[N-])[C@@H](CO)O2)c(=O)[nH]c1=O,inactive,–
